Active and inactive are the calls of the source. Unless noted, how the calls were made is not given here.
Columns and labels:
[1] = system: XIP peptide (Xip251-270) binding; experiment: small-molecule binders of XIP peptide, primary screen, biochemical, small-molecule microarray, fluorescence 635/667 nm, 0.1 µg/mL protein (AID 1182); conditions: fluorescent protein binding, 635 nm, higher = more signal, called active from +8 up or from −8 down
XIP peptide (Xip251-270) = experiment: small-molecule binders of XIP peptide, primary screen, biochemical, small-molecule microarray, fluorescence 635/667 nm, 0.5 µg/mL protein (AID 1183); conditions: small-molecule microarray binding, fluorescence 635 nm; higher = more signal
[2] = Plasmodium falciparum growth inhibition, primary screen, strain 3D7, DAPI fluorescence, 100 nL (AID 1184);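 further: parasites grown inside human red blood cells in medium with human serum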; conditions: P. falciparum 3D7 growth, 3 d, higher = more signal
[3] = molecular target: Homeobox protein Hox-A13 (Mus musculus) (UniProt Q62424); experiment: inhibitors of HoxA13-DNA binding, primary screen, biochemical, fluorescence polarization, labeled oligonucleotide (AID 1185); conditions: 15 min, higher = more signal, called active from +8 up or from −8 down
Sequence of Homeobox protein Hox-A13 (Mus musculus) (Q62424 whole entry, looked up): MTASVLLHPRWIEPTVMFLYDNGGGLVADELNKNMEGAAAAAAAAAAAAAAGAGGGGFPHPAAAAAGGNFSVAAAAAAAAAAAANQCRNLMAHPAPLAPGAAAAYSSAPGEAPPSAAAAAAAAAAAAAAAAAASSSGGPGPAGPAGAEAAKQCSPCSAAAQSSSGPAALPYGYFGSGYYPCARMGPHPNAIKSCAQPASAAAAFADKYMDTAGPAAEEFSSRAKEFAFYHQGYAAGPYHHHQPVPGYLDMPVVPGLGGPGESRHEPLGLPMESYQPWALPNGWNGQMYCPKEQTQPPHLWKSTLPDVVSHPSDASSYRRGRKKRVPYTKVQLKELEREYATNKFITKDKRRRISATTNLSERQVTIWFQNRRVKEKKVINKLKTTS

[4] = inhibitors of hydroxyurea-induced Chk1 phosphorylation, primary screen, imaging, HeLa, phospho-Chk1 antibody, percent positive cells (AID 1186); conditions: hydroxyurea-induced phospho-Chk1 immunofluorescence imaging, higher = more signal
[5] = inhibitors of hydroxyurea-induced Chk1 phosphorylation, primary screen, imaging, HeLa, phospho-Chk1 nuclear intensity (AID 1187); conditions: hydroxyurea-induced phospho-Chk1 immunofluorescence imaging, higher = more signal

With `CC=CC(O)C1C=CC2C(=O)N(c3ccccc3)C(=O)C2N1Nc1ccc([N+](=O)[O-])cc1` (configuration not stated) the composite z-score [1] was 0.542 (inactive), the composite z-score (XIP peptide (Xip251-270)) was 0.135 and the z-score [2] was 1.01. For the same compound, the z-score [3] was -3.01 (inactive), the z-score [4] was -0.263 (inactive) and the z-score [5] was -0.973 (inactive).

In the case of `COCCOC(=O)N1C(=O)[C@@]2(c3ccccc31)[C@H](c1ccc(OCCO)cc1)N1[C@H](c3ccccc3)[C@H](c3ccccc3)OC(=O)[C@H]1[C@@H]2C(=O)Nc1nc2ccccc2s1`, the composite z-score [1] is reported as 1.72 (inactive), the composite z-score (XIP peptide (Xip251-270)) is reported as 0.745 and the z-score [2] is reported as -0.365. For the same compound, the z-score [3] was 0.0267 (inactive), the z-score [4] was -0.0021 (inactive) and the z-score [5] was -0.178 (inactive).

For `CO[C@H]1O[C@H](CO)[C@@H](OC(=O)Nc2ccc(Oc3ccccc3)cc2)[C@H](OC(=O)Nc2ccccc2-c2ccccc2)[C@@H]1OC(=O)Nc1ccccc1-c1ccccc1`, the composite z-score [1] was 0.356 (inactive), the composite z-score (XIP peptide (Xip251-270)) was 0.759 and the z-score [2] was -2.39. The z-score [3] was -1.71 (inactive), the z-score [4] was -0.141 (inactive) and the z-score [5] was -0.148 (inactive).

In the case of `NCCCCCCNC(=O)[C@H]1C[C@H]2C(=O)N[C@@H](Cc3ccccc3)C(=O)N2[C@H]1c1ccc(O)cc1`, the composite z-score [1] is reported as -0.342 (inactive), the composite z-score (XIP peptide (Xip251-270)) is reported as 0.623 and the z-score [2] is reported as 0.171. For the same compound, the z-score [3] was -3.5 (inactive), the z-score [4] was -0.174 (inactive) and the z-score [5] was 0.592 (inactive).

For `O=C(CS)NCCCCCCNC(=O)[C@@H]1C[C@@H]2C(=O)N3CCC[C@H]3C(=O)N2[C@@H]1c1cccc(OCCO)c1`, the composite z-score [1] was 1.97 (inactive), the composite z-score (XIP peptide (Xip251-270)) was 0.864 and the z-score [2] was 0.0153. For the same compound, the z-score [3] was -3.25 (inactive), the z-score [4] was -1.31 (inactive) and the z-score [5] was -0.971 (inactive).

In the case of `COC(=O)C(CC#Cc1ccc2c(c1)[C@]1(C(=O)N2)[C@H](C(=O)O)[C@H]2C(=O)O[C@H](c3ccccc3)[C@H](c3ccccc3)N2[C@@H]1c1ccccc1OCCO)C(=O)OC`, the composite z-score [1] is reported as 0.341 (inactive), the composite z-score (XIP peptide (Xip251-270)) is reported as 0.853 and the z-score [2] is reported as -2.06. For the same compound, the z-score [3] was -6.38 (inactive), the z-score [4] was -0.244 (inactive) and the z-score [5] was -0.674 (inactive).

In the case of `C=CCOC(=O)[C@@H]1[C@H]2C(=O)O[C@H](c3ccccc3)[C@H](c3ccccc3)N2[C@H](c2ccc(OCCOC(=O)[C@H]3C[C@H]4C(=O)N[C@@H](CCCC[N+](C)(C)C)C(=O)N4[C@H]3c3ccc(O)cc3)cc2)[C@@]12C(=O)Nc1ccc(I)cc12`, the composite z-score [1] is reported as 0.708 (inactive), the composite z-score (XIP peptide (Xip251-270)) is reported as 0.873 and the z-score [2] is reported as -1.16. For the same compound, the z-score [3] was -0.103 (inactive), the z-score [4] was -0.655 (inactive) and the z-score [5] was -0.636 (inactive).

With `COCCCNC(=O)[C@@H]1c2ccccc2C(=O)N(Cc2ccccc2C(F)(F)F)[C@H]1c1ccc(CO)cc1` the composite z-score [1] was 0.348 (inactive), the composite z-score (XIP peptide (Xip251-270)) was -0.149 and the z-score [2] was 0.226. The z-score [3] was -1.82 (inactive), the z-score [4] was -0.477 (inactive) and the z-score [5] was -0.593 (inactive).

With `C=CCC(OC(C)=O)[C@@H]1[C@@H](N(Cc2cc3ccccc3o2)C(=O)Cc2ccc(F)cc2)c2cc(OCCCO)ccc2N1C(=O)c1ccc2ccccc2n1` (some centres not stated) the composite z-score [1] was -0.173 (inactive), the composite z-score (XIP peptide (Xip251-270)) was -0.442 and the z-score [2] was 0.774. For the same compound, the z-score [3] was -1.55 (inactive), the z-score [4] was 0.702 (inactive) and the z-score [5] was 0.636 (inactive).

With `C[C@@H]1ON(c2ccc(C(=O)OC(C)(C)C)cc2)[C@H](c2ccc(Br)cc2)[C@H]1C(=O)N1C(=O)OC[C@H]1Cc1ccccc1` the composite z-score [1] was 0.36 (inactive), the composite z-score (XIP peptide (Xip251-270)) was 0.321 and the z-score [2] was -0.238. For the same compound, the z-score [3] was -0.654 (inactive), the z-score [4] was -0.55 (inactive) and the z-score [5] was -0.237 (inactive).

With `CC1CC/C=C\[C@H]2OC34C=CCN(c5ccc6ccccc6c5)C(=O)[C@H]3N(C(CO)C(C)C)C(=O)[C@@H]4C2C(=O)O1` (some centres not stated) the composite z-score [1] was 0.17 (inactive), the composite z-score (XIP peptide (Xip251-270)) was -0.0558 and the z-score [2] was -0.571. The z-score [3] was -6.57 (inactive), the z-score [4] was 0.174 (inactive) and the z-score [5] was 0.604 (inactive).

With `CCCCN1CC=CC23O[C@@H]4C=CCOC(=O)[C@@H]4[C@H]2C(=O)N(CCCO)[C@@H]3C1=O` (some centres not stated) the composite z-score [1] was 0.769 (inactive), the composite z-score (XIP peptide (Xip251-270)) was -0.374 and the z-score [2] was -1.81. For the same compound, the z-score [3] was -4.48 (inactive), the z-score [4] was -0.247 (inactive) and the z-score [5] was -0.169 (inactive).

With `O=C1O[C@H](c2ccccc2)[C@H](c2ccccc2)N2[C@H]1[C@@H](C(=O)O)[C@]1(C(=O)Nc3ccccc31)[C@H]2c1ccc(O)cc1` the composite z-score [1] was 0.624 (inactive), the composite z-score (XIP peptide (Xip251-270)) was 0.212 and the z-score [2] was -0.0758. For the same compound, the z-score [3] was -5.84 (inactive), the z-score [4] was 0.0422 (inactive) and the z-score [5] was -0.426 (inactive).

For `Cc1c(NC(=O)/C(C#N)=C/C=C/c2ccc(N(C)C)cc2)c(=O)n(-c2ccccc2)n1C`, the composite z-score [1] was 1.41 (inactive), the composite z-score (XIP peptide (Xip251-270)) was 0.7 and the z-score [2] was -0.46. The z-score [3] was -13.8 (active), the z-score [4] was 0.348 (inactive) and the z-score [5] was 0.996 (inactive).

With `O=C(N1CCCCC1)[C@@]1(Cc2ccccc2)COC(c2ccc(OCCCO)cc2)=N1` the composite z-score [1] was 1.07 (inactive), the composite z-score (XIP peptide (Xip251-270)) was 0.819 and the z-score [2] was -1.77. The z-score [3] was -5.09 (inactive), the z-score [4] was -0.542 (inactive) and the z-score [5] was -0.344 (inactive).

In the case of `CC1CC/C=C\[C@H]2OC34C=CCN(CCN5CCOCC5)C(=O)[C@H]3N(CCO)C(=O)[C@@H]4C2C(=O)O1` (some centres not stated), the composite z-score [1] is reported as 0.467 (inactive), the composite z-score (XIP peptide (Xip251-270)) is reported as 0.829 and the z-score [2] is reported as 0.055. For the same compound, the z-score [3] was -5.81 (inactive), the z-score [4] was 0.0898 (inactive) and the z-score [5] was 0.139 (inactive).

In the case of `COC(=O)[C@@]1(Cc2ccc(F)cc2)[C@H]2c3cc(C(=O)N4CCCC4)n(CCF)c3C[C@H]2CN1C(=O)c1ccccc1`, the composite z-score [1] is reported as 2.43 (inactive), the composite z-score (XIP peptide (Xip251-270)) is reported as -0.352 and the z-score [2] is reported as -0.815. The z-score [3] was -4.62 (inactive), the z-score [4] was -0.323 (inactive) and the z-score [5] was -0.593 (inactive).

For `C=CC[C@@H](OC(=O)Nc1ccc(OC)cc1)c1ccc(OCCO)cc1`, the composite z-score [1] was 0.456 (inactive), the composite z-score (XIP peptide (Xip251-270)) was -0.543 and the z-score [2] was 0.663. The z-score [3] was -5.86 (inactive), the z-score [4] was -0.867 (inactive) and the z-score [5] was -0.431 (inactive).

In the case of `O=C1O[C@@H](c2ccccc2)[C@@H](c2ccccc2)N2[C@@H](c3ccc(O)cc3)[C@]3(C(=O)Nc4ccc(C#CCCO)cc43)[C@@H](C(=O)Nc3nc4ccccc4s3)[C@H]12`, the composite z-score [1] is reported as 0.336 (inactive), the composite z-score (XIP peptide (Xip251-270)) is reported as 0.732 and the z-score [2] is reported as 0.204. For the same compound, the z-score [3] was -0.524 (inactive), the z-score [4] was 0.151 (inactive) and the z-score [5] was 0.283 (inactive).

With `COc1ccc([Si](C)(C)[C@H]2[C@H](CC(=O)N3Cc4ccccc4C[C@H]3CO)O[C@@]3(C(=O)N(Cc4cccc(N5CCCCC5=O)c4)c4ccccc43)[C@@H]2C)cc1` the composite z-score [1] was 0.573 (inactive), the composite z-score (XIP peptide (Xip251-270)) was 0.743 and the z-score [2] was -1.62. The z-score [3] was -3.09 (inactive), the z-score [4] was -0.507 (inactive) and the z-score [5] was -0.35 (inactive).

For `CCOC(=O)C1=CC[C@@H](c2ccccc2C(F)(F)F)N(S(=O)(=O)c2ccc(C)cc2)C1`, the composite z-score [1] was 0.561 (inactive), the composite z-score (XIP peptide (Xip251-270)) was 0.667 and the z-score [2] was -0.386. The z-score [3] was -2.64 (inactive), the z-score [4] was -0.155 (inactive) and the z-score [5] was -0.341 (inactive).

For `CCOC(=CC(=O)OC)CC(O)c1cccc(Cl)c1` (configuration not stated), the composite z-score [1] was 2.68 (inactive), the composite z-score (XIP peptide (Xip251-270)) was 0.893 and the z-score [2] was -0.368. For the same compound, the z-score [3] was -3.53 (inactive), the z-score [4] was -0.119 (inactive) and the z-score [5] was 0.219 (inactive).

With `COC(=O)c1c(CC[C@@H](CO)NC(=O)N[C@H](Cn2cc(-c3ccccc3C)nn2)C(C)C)oc(C(C)=O)c1C(=O)OC` the composite z-score [1] was -0.0077 (inactive), the composite z-score (XIP peptide (Xip251-270)) was -0.0163 and the z-score [2] was -1.85. For the same compound, the z-score [3] was -0.127 (inactive), the z-score [4] was 1.16 (inactive) and the z-score [5] was 0.823 (inactive).

For `COc1cc(CO)cc(I)c1O[C@H]1C=C(C(=O)NCCO)C[C@@H](N(Cc2ccc(F)cc2)C(=O)C2CCCO2)[C@@H]1O` (some centres not stated), the composite z-score [1] was -0.192 (inactive), the composite z-score (XIP peptide (Xip251-270)) was -0.318 and the z-score [2] was 0.463. For the same compound, the z-score [3] was -4.27 (inactive), the z-score [4] was 0.36 (inactive) and the z-score [5] was 0.824 (inactive).

In the case of `CCCCN1CC=CC23O[C@@H]4C=CCOC(=O)[C@@H]4[C@H]2C(=O)N(C(C)CO)[C@@H]3C1=O` (some centres not stated), the composite z-score [1] is reported as -0.161 (inactive), the composite z-score (XIP peptide (Xip251-270)) is reported as -1.06 and the z-score [2] is reported as 1. The z-score [3] was -5.05 (inactive), the z-score [4] was -0.525 (inactive) and the z-score [5] was -0.392 (inactive).

For `O=C1OCCC=C[C@H]2OC34C=CCN(c5ccc(Cl)cc5)C(=O)[C@H]3N(CCCCCO)C(=O)[C@@H]4C12` (some centres not stated), the composite z-score [1] was 0.445 (inactive), the composite z-score (XIP peptide (Xip251-270)) was -0.342 and the z-score [2] was 0.684. For the same compound, the z-score [3] was -5.82 (inactive), the z-score [4] was 0.578 (inactive) and the z-score [5] was 0.434 (inactive).

For `O=c1cccc(-c2cccc(Cl)c2)o1`, the composite z-score [1] was 0.165 (inactive), the composite z-score (XIP peptide (Xip251-270)) was 0.108 and the z-score [2] was 0.204. The z-score [3] was -0.814 (inactive), the z-score [4] was 0.0366 (inactive) and the z-score [5] was -0.411 (inactive).

From PubChem BioAssay
